Screening results from PubChem.
The list is not random: actives were taken first. Their share in the collection is about 1.6%.
CCHFV vOTU inh – CCHFV vOTU protease inhibition; Pep-AMC fluorescence; inhibition, % at 11.5 µM; 0.55% of 370,000 active; in the data active = inhibition above about 30%; note: 0% = vehicle wells with enzyme and 100% = no enzyme wells
BJeLR lethal – BJeLR cell viability loss. BJeLR (HRASV12) viability, CellTiter-Glo ATP luminescence, 48 h. inhibition, % (concentration not given with the values). 0.17% of 300,000 active. AID 1554; in the data active = inhibition above about 50%
RecA intein inh – inhibitors of M. tuberculosis RecA intein splicing; P9WHJ3; cell-free RecA intein splicing, fluorescence; inhibition, % (test concentration not listed); 0.75% of 290,000 active; AID 2221; in the data active = inhibition above about 30%;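 note: 0% = vehicle wells and 100% = reference inhibitor control wells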
Target sequence (P9WHJ3 whole entry, looked up): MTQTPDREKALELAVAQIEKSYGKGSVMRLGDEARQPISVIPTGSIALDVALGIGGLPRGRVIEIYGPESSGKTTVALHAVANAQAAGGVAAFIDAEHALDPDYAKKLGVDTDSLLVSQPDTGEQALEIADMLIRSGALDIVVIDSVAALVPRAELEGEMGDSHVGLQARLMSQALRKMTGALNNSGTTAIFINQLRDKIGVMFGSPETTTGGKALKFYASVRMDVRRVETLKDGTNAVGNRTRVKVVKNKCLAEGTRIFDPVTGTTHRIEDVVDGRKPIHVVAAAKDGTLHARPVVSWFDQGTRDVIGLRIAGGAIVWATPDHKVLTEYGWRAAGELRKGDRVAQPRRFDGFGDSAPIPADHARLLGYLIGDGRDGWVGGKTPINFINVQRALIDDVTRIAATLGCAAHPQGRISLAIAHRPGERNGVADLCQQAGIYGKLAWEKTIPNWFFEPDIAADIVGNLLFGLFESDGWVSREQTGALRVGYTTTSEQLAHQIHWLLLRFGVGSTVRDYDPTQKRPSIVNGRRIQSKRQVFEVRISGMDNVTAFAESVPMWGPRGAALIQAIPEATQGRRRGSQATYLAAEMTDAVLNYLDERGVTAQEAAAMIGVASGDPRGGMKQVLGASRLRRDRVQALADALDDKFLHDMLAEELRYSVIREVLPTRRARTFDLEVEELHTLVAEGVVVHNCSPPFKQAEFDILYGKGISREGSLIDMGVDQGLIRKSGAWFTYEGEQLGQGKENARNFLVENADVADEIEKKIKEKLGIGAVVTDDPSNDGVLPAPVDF
Sa ugtP lethal – compounds lethal to S. aureus RN4220 ugtP deletion mutant; 0.54% of 330,000 active; AID 1259309; OD600 growth, 16 h; growth inhibition, % (no concentration beside the values); in the data active = growth inhibition above about 68%;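 note: plate controls were untreated wells for no effect and antibiotic for full effect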
Mtb hypoxia rep – Mtb hypoxia fluorescent reporter inhibition; AID 1159583; M. tuberculosis hypoxia-regulated fluorescent reporter, fluorescence; 0.1% of 300,000 active; fluorescence inhibition, % (no concentration beside the values); in the data active = fluorescence inhibition mostly above about 23%, no sharp cut-off; inactive = mostly below about 17%
Sa RN4220 lethal – kills Staphylococcus aureus RN4220 | S. aureus RN4220 growth, OD600, 16 h | inhibition, % (test concentration not listed) | 0.33% of 330,000 active | AID 1259311; in the data active = inhibition above about 85%;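 note: plate controls were untreated cells for no effect and reference antibiotic for full effect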
GFP chromo cs – counter-screen: blocks GFP chromophore formation; EC50, µM; cell-free GFP chromophore formation, fluorescence; 83% of 2,100 active; shares compounds with RecA intein inh; call rule not given here
Numbers without * were called inactive; . = not tested or not shown.

SMILES | CCHFV vOTU inh | BJeLR lethal | RecA intein inh | Sa ugtP lethal | Mtb hypoxia rep | Sa RN4220 lethal | GFP chromo cs
COc1cc2c(c(OC)c1OC)-c1ccc(N(C)CC(OC)OC)c(=O)cc1[C@@H](NC(C)=O)CC2 | 4 | 50 | -2 | 3 | 1 | 4 | .
CC(C)CC(NP(=O)(O)OC1OC(C)C(O)C(O)C1O)C(=O)NC(Cc1c[nH]c2ccccc12)C(=O)O (configuration not stated) | . | . | . | 0 | 0 | 3 | .
O=C(c1ccc(S(=O)(=O)N2CCCCC2)cc1)N1CCc2ccccc2C1 | -15 | -19 | -123 | 4 | 5 | 18 | .
CC(=O)Oc1c(/C=C(\C#N)C(N)=O)[nH]c2ccccc12 | 14 | -4 | 74* | 87* | -12 | 96* | 0.054*
CN1CCCC1CCNC(=O)c1cccc2c1C(=O)c1ccc(N3CCCC3)cc1S2(=O)=O (configuration not stated) | . | . | . | 1 | 24 | 7 | .
Cc1ccc(SCc2[nH]nc3c2C2(CCSCC2)C(C#N)=C(N)O3)cc1 | -7 | -5 | 60* | 1 | -3 | 7 | 16*
COC(CC1OC1C(=O)C(C)OCc1ccccc1)OC (configuration not stated) | . | . | . | -1 | 16 | 8 | .
CC1(C)CC2(CC(c3ccccc3F)c3cc(Cl)c(O)cc3O2)NC(=S)N1 (configuration not stated) | 5 | -10 | 3 | -31 | -4 | -6 | .
CCC(=O)N/N=C(\C)CC(=O)Nc1cccc([N+](=O)[O-])c1 | 10 | -5 | 76* | . | . | . | 29*
CC1CC(=O)c2c(cc3c(-c4c(O)cc(O)c5c(O)c6c(cc45)OC(C)CC6=O)c(O)cc(O)c3c2O)O1 (configuration not stated) | . | -11 | 96* | 11 | . | 35 | 2.5*
CN1c2ccsc2/C(=N/Nc2ccccc2)CS1(=O)=O | 9 | 0 | 4 | . | . | . | .
CCCCCn1nc(C)c(C=NNC(=O)c2cc(C)oc2C)c1C | . | . | . | -6 | 0 | 0 | .
CC(C)OC(=O)c1cc2ccccc2[nH]1 | -5 | 5 | -1 | -17 | 0 | 15 | .
COC(=O)c1ccc(C(=O)OC)c(-n2c(=O)c3ccccc3c3ccccc3c2=O)c1 | -1 | -3 | 40* | 2 | 18 | 5 | 25*
CC(C)(C)c1csc(Sc2ccc([N+](=O)[O-])cn2)n1 | 1 | -6 | 32* | 0 | 5 | 2 | 9.2*
Cc1cc(-c2[nH]nc3c2C(c2cccc(O)c2)C(C#N)=C(N)O3)c(C)s1 (configuration not stated) | -5 | -6 | 83* | -6 | 0 | 5 | 9.3*
Cn1nc(-c2ccc(Cl)cc2)nc2c(=O)n(C)c(=O)nc1-2 | . | 19 | 94* | 100* | 9 | 100* | 0.36*
CC(=O)Nc1ccc2c(O)cc(S(=O)(=O)O)cc2c1 | 12 | . | . | -6 | -3 | -2 | .
CSc1nnc(NC(=O)C23CC4CC(CC(C4)C2)C3)s1 | -15 | -7 | -1 | -8 | -2 | 6 | >38
O=C(CC1CC=CCC(NC(=O)OCC2c3ccccc3-c3ccccc32)C(=O)OC(c2ccccc2)CNC1=O)NC(CO)Cc1ccccc1 (configuration not stated) | . | . | . | 6 | -10 | 8 | .
CC1CCN(C2=NN3C(=N)/C(=C\c4ccc(OC(=O)c5ccco5)cc4)C(=O)N=C3S2)CC1 | 1 | -4 | 6 | . | . | . | .
CCOC(=O)c1[nH]c(=O)c2ccccc2c1O | 14 | 6 | 56* | 3 | 2 | 3 | 26*
CC(C)N(c1ccccc1)c1ccc(NC(=O)CCl)cc1 | -5 | 12 | 51* | -17 | 21 | 6 | 8.7*
COc1cc(/C=C2\C(=O)N(c3ccc(NC(C)=O)cc3)N=C2c2ccccc2)ccc1O | 14 | . | 83* | 6 | 6 | 5 | >38
COc1ccc(C2CC(=O)C=C(c3cc4ccccc4s3)C2)cc1OC (configuration not stated) | . | . | . | 12 | 6 | 6 | .
SMILES | CCHFV vOTU inh | BJeLR lethal | RecA intein inh | Sa ugtP lethal | Mtb hypoxia rep | Sa RN4220 lethal | GFP chromo cs
CCc1ccc(S(=O)(=O)/N=C2\C=CC(=O)c3ccccc32)cc1 | . | . | 93* | . | . | . | 1.7*
O=C(NC1CCCCC1)C(c1ccccc1F)n1c(=O)c(-c2ccco2)nc2ccccc21 (configuration not stated) | 12 | . | . | . | . | . | .
CN(C)C(=O)c1ccc(N=Nc2c(O)c3ccccc3[nH]c2=O)cc1 | 6 | . | . | 16 | 23 | 0 | .
O=[N+]([O-])c1c(Nc2ccccc2O)cc(Cl)c2nonc12 | 13 | 3 | 96* | 87 | 13 | 98* | 1.5*
COc1ccc(C(c2c(C)[nH][nH]c2=O)c2c(C)[nH][nH]c2=O)cc1Br | -3 | -11 | 98* | 1 | 9 | 4 | 0.59*
Cc1ccc(S(=O)(=O)N(C(=O)c2ccncc2)c2ccc(OC(=O)c3ccncc3)c3ccccc23)cc1 | 4 | -4 | 47* | 3 | 3 | 19 | 0.75*
Cc1cc(S(=O)(=O)Nc2c(C)ccc3nsnc23)ccc1F | -2 | . | 4 | -2 | 15 | 3 | .
O=C(OCC#CCSc1nnc(-c2cccc3ccccc23)o1)c1ccc2ccccc2c1 | -3 | . | . | 13 | 20 | 6 | .
CC(C)C(=O)N1CCN(c2nc(-c3ccccc3)c3c(c2C#N)CCCC3)CC1 | -4 | -2 | 31* | -29 | 0 | 4 | >38
O=[N+]([O-])c1ccc(Oc2ccc(F)cc2)c2ccncc12 | 0 | 1 | 67* | 11 | . | -2 | 32*
O=C(O)CN1C(=O)/C(=C\c2cn(-c3ccccc3)nc2-c2ccccc2)SC1=S | . | -1 | 7 | . | . | . | .
COC(=O)Cc1[nH]nc2c1C1(CCSCC1)C(C#N)=C(N)O2 | 8 | -3 | 66* | -2 | 5 | 2 | 17*
NC(=O)c1ccc(NC(=O)COC(=O)C=Cc2cccs2)cc1 | . | . | . | 1 | 1 | 5 | .
O=C(O)c1ccccc1SSc1ccccc1C(=O)O | 4 | -15 | -7 | 10 | -2 | 7 | .
O=C1c2ccccc2OC2(C=Cc3ccccc3O2)N1Cc1ccccc1 (configuration not stated) | -4 | 9 | 32* | 46 | -1 | 20 | >38
COc1cc(C=NNc2nncn2N)ccc1OC(C)=O | . | . | . | 2 | 1 | 4 | .
CCCn1c(=O)[nH]c(=O)c2c1nc(-c1ccc(OC(F)F)c(OC)c1)n2CCOC | 1 | 0 | 53* | 6 | 3 | 15 | >38
CC(OC(=O)c1cc(=O)c2ccccc2o1)C(=O)Nc1ccc(N(C)C)cc1 (configuration not stated) | 0 | . | . | 3 | -3 | -1 | .
Nc1ncnc(N)c1N=Nc1ccccc1 | 17 | 15 | 2 | 7 | -4 | 15 | .
